# In article PMC7862700, “An all-to-all approach to the identification of sequence-specific readers for epigenetic DNA modifications on cytosine”:
# Key:
# Assay in all cases: DAPPL (digital affinity profiling via proximity ligation, sequencing); 10 mM Tris-HCl pH 7.5, 50 mM NaCl, 1 mM DTT, 4% glycerol, room temperature, 30 min; GST-TFs on glutathione beads, 16-mer random dsDNA library, 0.1% formaldehyde crosslink after washing; high values mean tight binding
# FLI1 = target: T1, FLI1 (Homo sapiens, UniProt Q01543 1-452); settings: protein: recombinant; tags: N-terminal GST; dsDNA, one strand shown
# T1 sequence: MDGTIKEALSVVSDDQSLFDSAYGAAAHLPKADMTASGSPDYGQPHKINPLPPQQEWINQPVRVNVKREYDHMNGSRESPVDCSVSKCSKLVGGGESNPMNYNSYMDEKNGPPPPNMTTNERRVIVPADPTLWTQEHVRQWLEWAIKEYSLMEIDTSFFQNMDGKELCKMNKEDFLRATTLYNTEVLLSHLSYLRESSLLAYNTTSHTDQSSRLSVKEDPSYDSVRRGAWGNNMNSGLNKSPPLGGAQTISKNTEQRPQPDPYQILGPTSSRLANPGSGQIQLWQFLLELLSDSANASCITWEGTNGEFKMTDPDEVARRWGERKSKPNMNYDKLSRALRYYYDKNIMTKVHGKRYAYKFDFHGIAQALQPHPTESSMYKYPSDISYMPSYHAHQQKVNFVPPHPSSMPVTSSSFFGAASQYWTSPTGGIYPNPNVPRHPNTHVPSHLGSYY
# In short: (§1)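 Pools of DNA-barcoded human transcription factors, expressed in yeast as GST fusions on glutathione beads and combined with a tag-only sample, were incubated with 200 nmole of a 16-mer random double-stranded DNA library. Incubation took 30 min at room temperature in Tris/NaCl/DTT/glycerol buffer and was followed by washing, 0.1% formaldehyde crosslinking, proximity ligation (BsaI/T4 ligase, 1 h, 37 °C), PCR amplification and sequencing on an Illumina NextSeq500. Binding signal is the ratio of a hexamer's read frequency for a factor to its frequency for the tag-only sample.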
# ELK1 = target: T2, ELK1 (Homo sapiens, UniProt P19419 1-428); settings: protein: recombinant; tags: N-terminal GST; dsDNA, one strand shown
# T2 sequence: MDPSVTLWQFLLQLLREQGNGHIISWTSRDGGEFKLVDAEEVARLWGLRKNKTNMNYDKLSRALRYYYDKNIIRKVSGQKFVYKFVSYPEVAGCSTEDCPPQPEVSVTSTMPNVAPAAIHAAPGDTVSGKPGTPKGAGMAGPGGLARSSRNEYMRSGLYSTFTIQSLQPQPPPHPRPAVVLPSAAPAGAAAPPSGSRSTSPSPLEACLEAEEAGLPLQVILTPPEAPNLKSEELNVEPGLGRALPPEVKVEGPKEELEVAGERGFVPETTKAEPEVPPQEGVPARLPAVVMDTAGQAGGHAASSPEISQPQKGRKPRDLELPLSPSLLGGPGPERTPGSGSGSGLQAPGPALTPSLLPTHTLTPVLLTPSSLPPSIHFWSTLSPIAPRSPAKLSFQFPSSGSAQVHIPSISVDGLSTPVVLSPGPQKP
# In short: as §1
# GABPA = target: T3, GABPA (Homo sapiens, UniProt Q06546 1-454); settings: protein: recombinant; tags: N-terminal GST; dsDNA, one strand shown
# T3 sequence: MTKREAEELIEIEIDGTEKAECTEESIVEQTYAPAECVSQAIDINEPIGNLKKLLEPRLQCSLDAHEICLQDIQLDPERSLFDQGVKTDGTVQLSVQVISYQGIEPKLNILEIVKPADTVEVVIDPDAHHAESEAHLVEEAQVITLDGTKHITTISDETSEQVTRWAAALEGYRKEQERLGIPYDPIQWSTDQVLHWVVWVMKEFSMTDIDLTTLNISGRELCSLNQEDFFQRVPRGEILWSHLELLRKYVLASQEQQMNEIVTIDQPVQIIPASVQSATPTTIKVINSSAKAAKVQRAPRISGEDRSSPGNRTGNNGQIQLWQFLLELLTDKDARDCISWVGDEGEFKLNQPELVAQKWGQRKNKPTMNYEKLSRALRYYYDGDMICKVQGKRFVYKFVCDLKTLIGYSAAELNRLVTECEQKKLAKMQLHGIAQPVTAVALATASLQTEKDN
# In short: as §1
# ERG = target: T4, ERG (Homo sapiens, UniProt P11308 1-479); settings: protein: recombinant; tags: N-terminal GST; dsDNA, one strand shown
# T4 sequence: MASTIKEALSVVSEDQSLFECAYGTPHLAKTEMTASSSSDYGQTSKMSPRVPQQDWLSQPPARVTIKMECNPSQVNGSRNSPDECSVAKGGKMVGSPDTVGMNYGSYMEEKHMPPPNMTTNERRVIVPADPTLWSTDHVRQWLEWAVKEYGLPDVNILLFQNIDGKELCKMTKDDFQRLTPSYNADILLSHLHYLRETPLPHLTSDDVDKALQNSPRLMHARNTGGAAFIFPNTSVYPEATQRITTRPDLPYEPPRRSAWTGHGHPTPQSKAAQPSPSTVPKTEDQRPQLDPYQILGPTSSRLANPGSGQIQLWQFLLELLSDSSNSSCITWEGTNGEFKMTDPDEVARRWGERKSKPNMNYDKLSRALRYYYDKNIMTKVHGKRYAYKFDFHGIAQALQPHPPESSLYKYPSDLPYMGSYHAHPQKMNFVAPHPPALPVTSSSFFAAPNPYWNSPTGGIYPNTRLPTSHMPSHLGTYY
# In short: as §1
# ELF1 = ELF1 (Homo sapiens, UniProt P32519 1-619); settings: protein: recombinant; tags: N-terminal GST; dsDNA, one strand shown
# In short: as §1
# EHF = target: T5, EHF (Homo sapiens, UniProt Q9NZC4 1-300); settings: protein: recombinant; tags: N-terminal GST; dsDNA, one strand shown
# T5 sequence: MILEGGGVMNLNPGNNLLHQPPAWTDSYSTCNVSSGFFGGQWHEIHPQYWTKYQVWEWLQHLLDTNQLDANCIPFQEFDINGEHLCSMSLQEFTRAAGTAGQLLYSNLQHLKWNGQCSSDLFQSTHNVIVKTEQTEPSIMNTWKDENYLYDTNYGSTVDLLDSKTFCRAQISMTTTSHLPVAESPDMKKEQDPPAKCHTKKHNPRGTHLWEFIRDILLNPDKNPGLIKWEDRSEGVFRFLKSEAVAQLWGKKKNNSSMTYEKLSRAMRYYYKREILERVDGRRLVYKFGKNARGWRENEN
# In short: as §1
# SPI1 = SPI1 (Homo sapiens, UniProt P17947 1-270); settings: protein: recombinant; tags: N-terminal GST; dsDNA, one strand shown
# In short: as §1
# ELK3 = target: T6, ELK3 (Homo sapiens, UniProt P41970 1-407); settings: protein: recombinant; tags: N-terminal GST; dsDNA, one strand shown
# T6 sequence: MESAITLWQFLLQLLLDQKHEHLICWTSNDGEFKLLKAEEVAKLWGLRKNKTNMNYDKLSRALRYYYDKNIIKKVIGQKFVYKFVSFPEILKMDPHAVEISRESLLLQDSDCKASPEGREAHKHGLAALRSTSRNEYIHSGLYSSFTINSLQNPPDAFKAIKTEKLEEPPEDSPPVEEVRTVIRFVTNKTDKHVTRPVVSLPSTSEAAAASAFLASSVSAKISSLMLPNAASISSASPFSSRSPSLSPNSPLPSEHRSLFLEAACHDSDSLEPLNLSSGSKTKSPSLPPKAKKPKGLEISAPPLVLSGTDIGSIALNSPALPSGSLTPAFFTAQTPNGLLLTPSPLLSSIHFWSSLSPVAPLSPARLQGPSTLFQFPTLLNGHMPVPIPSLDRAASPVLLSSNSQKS
# In short: as §1
# FEV = target: T7, FEV (Homo sapiens, UniProt Q99581 1-238); settings: protein: recombinant; tags: N-terminal GST; dsDNA, one strand shown
# T7 sequence: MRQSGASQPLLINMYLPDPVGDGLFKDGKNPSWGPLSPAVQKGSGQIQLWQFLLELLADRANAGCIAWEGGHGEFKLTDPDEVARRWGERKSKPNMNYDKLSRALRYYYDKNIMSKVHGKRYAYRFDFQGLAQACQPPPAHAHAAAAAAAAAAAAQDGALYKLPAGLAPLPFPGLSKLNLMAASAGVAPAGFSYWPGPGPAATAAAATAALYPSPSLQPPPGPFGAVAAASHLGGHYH
# In short: as §1
# ETV5 = ETV5 (Homo sapiens, UniProt P41161 1-510); settings: protein: recombinant; tags: N-terminal GST; dsDNA, one strand shown
# In short: as §1
# HSF1 = HSF1 (Homo sapiens, UniProt Q00613 1-529); settings: protein: recombinant; tags: N-terminal GST; chain copies: 3; dsDNA, one strand shown
# In short: as §1
# SPIC = target: T8, SPIC (Homo sapiens, UniProt Q8N5J4 1-248); settings: protein: recombinant; tags: N-terminal GST; dsDNA, one strand shown
# T8 sequence: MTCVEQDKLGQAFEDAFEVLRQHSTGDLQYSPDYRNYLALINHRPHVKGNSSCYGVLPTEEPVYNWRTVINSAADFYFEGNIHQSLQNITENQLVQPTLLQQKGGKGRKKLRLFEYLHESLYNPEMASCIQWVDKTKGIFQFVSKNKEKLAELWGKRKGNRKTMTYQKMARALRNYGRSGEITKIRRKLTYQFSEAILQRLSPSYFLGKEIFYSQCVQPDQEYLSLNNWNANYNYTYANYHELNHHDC
# In short: as §1
# ELF4 = ELF4 (Homo sapiens, UniProt Q99607 1-663); settings: protein: recombinant; tags: N-terminal GST; dsDNA, one strand shown
# In short: as §1
# ELK4 = target: T9, ELK4 (Homo sapiens, UniProt P28324-2 1-405); settings: protein: recombinant; tags: N-terminal GST; dsDNA, one strand shown
# T9 sequence: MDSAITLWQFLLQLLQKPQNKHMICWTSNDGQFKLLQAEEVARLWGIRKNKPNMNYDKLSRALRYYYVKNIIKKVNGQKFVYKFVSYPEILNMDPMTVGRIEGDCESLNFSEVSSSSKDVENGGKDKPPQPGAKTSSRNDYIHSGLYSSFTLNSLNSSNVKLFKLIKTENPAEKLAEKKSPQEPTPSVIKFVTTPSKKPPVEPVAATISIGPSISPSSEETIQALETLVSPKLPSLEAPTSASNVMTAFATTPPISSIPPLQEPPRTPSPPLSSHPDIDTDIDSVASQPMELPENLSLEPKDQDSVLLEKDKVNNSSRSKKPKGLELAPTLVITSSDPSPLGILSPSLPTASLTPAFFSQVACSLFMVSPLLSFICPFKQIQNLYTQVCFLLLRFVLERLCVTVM
# In short: as §1
# ETV2 = target: T10, ETV2 (Homo sapiens, UniProt O00321 1-342); settings: protein: recombinant; tags: N-terminal GST; dsDNA, one strand shown
# T10 sequence: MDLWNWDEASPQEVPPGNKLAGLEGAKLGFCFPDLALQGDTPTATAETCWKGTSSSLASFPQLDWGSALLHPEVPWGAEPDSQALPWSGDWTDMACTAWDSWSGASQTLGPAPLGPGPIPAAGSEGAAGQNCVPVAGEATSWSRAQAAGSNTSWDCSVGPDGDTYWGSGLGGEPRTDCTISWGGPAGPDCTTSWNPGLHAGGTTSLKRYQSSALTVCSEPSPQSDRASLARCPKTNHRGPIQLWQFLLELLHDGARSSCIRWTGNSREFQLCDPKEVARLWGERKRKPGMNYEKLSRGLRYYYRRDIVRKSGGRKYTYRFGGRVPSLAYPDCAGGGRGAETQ
# In short: as §1
# ELF3 = target: T11, ELF3 (Homo sapiens, UniProt P78545 1-371); settings: protein: recombinant; tags: N-terminal GST; dsDNA, one strand shown
# T11 sequence: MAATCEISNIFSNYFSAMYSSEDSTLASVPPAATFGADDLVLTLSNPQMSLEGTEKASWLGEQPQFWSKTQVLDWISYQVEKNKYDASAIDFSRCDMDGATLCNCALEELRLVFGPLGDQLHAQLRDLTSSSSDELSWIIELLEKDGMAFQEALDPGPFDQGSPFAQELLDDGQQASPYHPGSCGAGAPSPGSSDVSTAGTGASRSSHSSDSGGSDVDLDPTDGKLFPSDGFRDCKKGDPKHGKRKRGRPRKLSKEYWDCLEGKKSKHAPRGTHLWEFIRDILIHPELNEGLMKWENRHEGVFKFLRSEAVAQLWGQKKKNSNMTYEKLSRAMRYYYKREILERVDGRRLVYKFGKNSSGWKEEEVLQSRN
# In short: as §1
# CRX = CRX (Homo sapiens, UniProt O43186 1-299); settings: protein: recombinant; tags: N-terminal GST; dsDNA, one strand shown
# In short: as §1
# ETV1 = ETV1 (Homo sapiens, UniProt P50549 1-477); settings: protein: recombinant; tags: N-terminal GST; dsDNA, one strand shown
# In short: as §1
# Sequence of HSF1 (Q00613 whole entry): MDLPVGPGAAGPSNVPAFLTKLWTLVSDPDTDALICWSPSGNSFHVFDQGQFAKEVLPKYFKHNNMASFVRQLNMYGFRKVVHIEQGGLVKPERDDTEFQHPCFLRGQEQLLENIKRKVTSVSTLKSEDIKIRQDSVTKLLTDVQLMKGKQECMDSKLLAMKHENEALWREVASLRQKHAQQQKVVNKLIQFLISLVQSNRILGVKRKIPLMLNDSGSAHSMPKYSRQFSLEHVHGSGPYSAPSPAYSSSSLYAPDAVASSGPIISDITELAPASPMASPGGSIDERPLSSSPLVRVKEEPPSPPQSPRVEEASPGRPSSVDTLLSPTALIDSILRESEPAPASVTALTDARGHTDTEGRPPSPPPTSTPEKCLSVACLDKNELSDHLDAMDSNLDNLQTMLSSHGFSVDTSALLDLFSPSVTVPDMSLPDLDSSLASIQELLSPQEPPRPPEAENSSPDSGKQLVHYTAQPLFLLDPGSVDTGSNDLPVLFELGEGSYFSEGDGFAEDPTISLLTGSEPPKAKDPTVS
# Sequence of CRX (O43186 whole entry): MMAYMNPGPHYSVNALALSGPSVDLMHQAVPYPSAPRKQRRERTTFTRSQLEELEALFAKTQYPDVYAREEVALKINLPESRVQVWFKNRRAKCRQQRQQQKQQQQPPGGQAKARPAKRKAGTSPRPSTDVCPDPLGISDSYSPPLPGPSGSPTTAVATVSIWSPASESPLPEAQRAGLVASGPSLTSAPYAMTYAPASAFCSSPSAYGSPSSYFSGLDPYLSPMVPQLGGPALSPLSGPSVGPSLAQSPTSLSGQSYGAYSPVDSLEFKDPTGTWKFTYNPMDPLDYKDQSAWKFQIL
# Sequence of ELF4 (Q99607 whole entry): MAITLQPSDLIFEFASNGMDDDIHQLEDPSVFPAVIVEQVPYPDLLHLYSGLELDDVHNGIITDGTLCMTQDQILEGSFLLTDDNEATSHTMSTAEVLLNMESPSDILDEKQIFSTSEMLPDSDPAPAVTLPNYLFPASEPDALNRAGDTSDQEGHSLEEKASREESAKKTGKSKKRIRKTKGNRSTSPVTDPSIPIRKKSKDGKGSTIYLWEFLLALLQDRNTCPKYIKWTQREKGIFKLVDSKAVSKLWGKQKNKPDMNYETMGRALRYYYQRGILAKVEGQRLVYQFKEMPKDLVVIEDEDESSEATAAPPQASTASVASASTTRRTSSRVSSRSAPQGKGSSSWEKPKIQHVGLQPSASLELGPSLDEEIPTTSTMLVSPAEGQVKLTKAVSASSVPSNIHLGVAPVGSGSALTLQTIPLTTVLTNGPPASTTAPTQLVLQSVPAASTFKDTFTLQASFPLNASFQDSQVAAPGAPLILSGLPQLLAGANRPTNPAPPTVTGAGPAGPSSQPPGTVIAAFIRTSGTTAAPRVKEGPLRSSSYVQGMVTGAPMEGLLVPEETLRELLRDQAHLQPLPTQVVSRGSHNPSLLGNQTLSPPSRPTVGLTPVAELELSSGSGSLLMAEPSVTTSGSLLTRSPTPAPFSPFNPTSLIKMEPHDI
# Sequence of ETV5 (P41161 whole entry): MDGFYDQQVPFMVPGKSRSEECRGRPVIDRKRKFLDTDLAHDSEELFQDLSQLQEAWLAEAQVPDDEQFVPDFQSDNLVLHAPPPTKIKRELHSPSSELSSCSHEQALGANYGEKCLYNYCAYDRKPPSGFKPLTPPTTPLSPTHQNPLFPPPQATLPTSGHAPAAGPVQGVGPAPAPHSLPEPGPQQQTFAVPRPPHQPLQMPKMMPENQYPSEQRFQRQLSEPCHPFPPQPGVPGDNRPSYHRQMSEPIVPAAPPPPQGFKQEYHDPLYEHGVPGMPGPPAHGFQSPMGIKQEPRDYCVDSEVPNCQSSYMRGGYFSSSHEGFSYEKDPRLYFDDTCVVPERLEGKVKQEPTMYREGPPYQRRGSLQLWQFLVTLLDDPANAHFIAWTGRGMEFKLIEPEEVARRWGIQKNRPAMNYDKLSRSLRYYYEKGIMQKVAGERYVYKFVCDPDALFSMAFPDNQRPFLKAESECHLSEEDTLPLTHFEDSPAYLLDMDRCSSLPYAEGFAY
# Sequence of ELF1 (P32519 whole entry): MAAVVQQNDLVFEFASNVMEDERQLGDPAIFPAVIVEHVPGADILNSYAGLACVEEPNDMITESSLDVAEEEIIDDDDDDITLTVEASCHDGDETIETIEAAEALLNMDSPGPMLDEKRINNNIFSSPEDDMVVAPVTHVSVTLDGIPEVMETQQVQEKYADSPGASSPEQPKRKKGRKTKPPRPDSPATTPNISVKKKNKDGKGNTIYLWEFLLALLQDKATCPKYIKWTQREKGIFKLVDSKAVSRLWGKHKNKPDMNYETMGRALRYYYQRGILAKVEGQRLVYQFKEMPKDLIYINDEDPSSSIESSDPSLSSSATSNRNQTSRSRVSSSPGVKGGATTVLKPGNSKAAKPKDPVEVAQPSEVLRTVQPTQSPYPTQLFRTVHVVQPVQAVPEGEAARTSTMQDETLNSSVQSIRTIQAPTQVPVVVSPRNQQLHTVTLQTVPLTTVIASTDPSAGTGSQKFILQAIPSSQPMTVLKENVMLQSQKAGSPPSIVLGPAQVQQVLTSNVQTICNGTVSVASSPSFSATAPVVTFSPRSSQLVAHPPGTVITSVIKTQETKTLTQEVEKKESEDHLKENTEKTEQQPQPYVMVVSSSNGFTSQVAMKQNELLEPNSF
# Sequence of ETV1 (P50549 whole entry): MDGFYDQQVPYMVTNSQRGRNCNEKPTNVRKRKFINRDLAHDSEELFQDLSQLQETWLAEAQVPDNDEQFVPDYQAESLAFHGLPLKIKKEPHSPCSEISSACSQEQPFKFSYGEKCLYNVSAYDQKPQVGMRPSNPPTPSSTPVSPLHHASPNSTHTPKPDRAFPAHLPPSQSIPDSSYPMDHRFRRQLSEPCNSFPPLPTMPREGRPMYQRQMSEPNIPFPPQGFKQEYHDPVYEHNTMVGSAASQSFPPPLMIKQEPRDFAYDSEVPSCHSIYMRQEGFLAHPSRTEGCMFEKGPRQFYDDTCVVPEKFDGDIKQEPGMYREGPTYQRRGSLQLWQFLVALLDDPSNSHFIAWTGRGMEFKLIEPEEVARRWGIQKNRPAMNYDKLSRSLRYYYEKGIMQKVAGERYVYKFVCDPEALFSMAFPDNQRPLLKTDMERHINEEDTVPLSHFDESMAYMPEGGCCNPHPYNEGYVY
sequence,measurement,setting,value
ATACTG,binding signal,FLI1,"1.1 fold enrichment (6-mer frequency, TF over GST control)"
same,binding signal,ELK1,"1.09 fold enrichment (6-mer frequency, TF over GST control)"
same,binding signal,GABPA,"1.16 fold enrichment (6-mer frequency, TF over GST control)"
same,binding signal,ERG,"1.06 fold enrichment (6-mer frequency, TF over GST control)"
same,binding signal,ELF1,"1.09 fold enrichment (6-mer frequency, TF over GST control)"
same,binding signal,EHF,"1.1 fold enrichment (6-mer frequency, TF over GST control)"
same,binding signal,SPI1,"1.14 fold enrichment (6-mer frequency, TF over GST control)"
same,binding signal,ELK3,"1.14 fold enrichment (6-mer frequency, TF over GST control)"
same,binding signal,FEV,"1.04 fold enrichment (6-mer frequency, TF over GST control)"
same,binding signal,ETV5,"1.15 fold enrichment (6-mer frequency, TF over GST control)"
same,binding signal,HSF1,"1.06 fold enrichment (6-mer frequency, TF over GST control)"
same,binding signal,SPIC,"1.06 fold enrichment (6-mer frequency, TF over GST control)"
same,binding signal,ELF4,"1.16 fold enrichment (6-mer frequency, TF over GST control)"
same,binding signal,ELK4,"1.29 fold enrichment (6-mer frequency, TF over GST control)"
same,binding signal,ETV2,"1.32 fold enrichment (6-mer frequency, TF over GST control)"
same,binding signal,ELF3,"1.18 fold enrichment (6-mer frequency, TF over GST control)"
same,binding signal,CRX,"1.11 fold enrichment (6-mer frequency, TF over GST control)"
same,binding signal,ETV1,"1.05 fold enrichment (6-mer frequency, TF over GST control)"
